Cruzain noTriton = qHTS Assay for Promiscuous and Specific Inhibitors of Cruzain (without detergent). Potency, µM, hits mostly inhibitors. AID 1476, 2009. Cruzipain (Trypanosoma cruzi), P25779. purified cruzain, Z-FR-AMC fluorescence, no detergent. 200,000 tested, 2.3% active; note: nearly all actives have a fitted effect of over 40% in size
Target sequence (P25779 123-467 limits assumed): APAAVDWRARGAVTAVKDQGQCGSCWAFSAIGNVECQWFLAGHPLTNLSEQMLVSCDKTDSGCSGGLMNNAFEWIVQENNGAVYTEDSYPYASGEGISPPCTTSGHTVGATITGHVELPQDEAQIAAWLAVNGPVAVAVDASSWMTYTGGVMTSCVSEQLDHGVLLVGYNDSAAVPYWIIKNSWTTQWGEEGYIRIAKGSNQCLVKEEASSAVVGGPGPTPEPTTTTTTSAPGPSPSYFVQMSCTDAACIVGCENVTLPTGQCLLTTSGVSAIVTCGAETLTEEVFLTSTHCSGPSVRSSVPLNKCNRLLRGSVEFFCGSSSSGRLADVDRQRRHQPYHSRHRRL
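Purified cruzain at 1.5 nM, pre-incubated 15 min with compound at room temperature in 100 mM sodium acetate pH 5.5, 5 mM DTT, 0.00005% Triton X-100. Reaction started with 2 uM Z-FR-AMC; AMC fluorescence increase over 60 s gives rate.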
Cruzain inh Det = qHTS Assay for Promiscuous and Specific Inhibitors of Cruzain (with detergent). purified cruzain, Z-FR-AMC fluorescence, 0.01% Triton. AID 1478, 2009. 200,000 tested, 0.43% active. Potency, µM, actives largely listed as inhibitors. Cruzipain (Trypanosoma cruzi), P25779; note: nearly all actives have a fitted effect of over 40% in size
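Compounds were screened in titration against cruzain (1.5 nM) with 0.01% Triton X-100 to counter colloidal aggregation. Activity was the AMC fluorescence increase over 60 s after adding 2 uM Z-FR-AMC at pH 5.5.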
Papain inh = qHTS Assay for Inhibitors of Papain: Counterscreen for Cruzain Assay | Potency, µM, usual class: inhibitors | AID 2161, 2009 | shares compounds with Cruzain inh Det | purified papain, Z-FR-AMC fluorescence cleavage | 410 tested, 41% active; note: nearly all actives have a fitted effect of over 35% in size
Target sequence (P00784 whole entry, looked up): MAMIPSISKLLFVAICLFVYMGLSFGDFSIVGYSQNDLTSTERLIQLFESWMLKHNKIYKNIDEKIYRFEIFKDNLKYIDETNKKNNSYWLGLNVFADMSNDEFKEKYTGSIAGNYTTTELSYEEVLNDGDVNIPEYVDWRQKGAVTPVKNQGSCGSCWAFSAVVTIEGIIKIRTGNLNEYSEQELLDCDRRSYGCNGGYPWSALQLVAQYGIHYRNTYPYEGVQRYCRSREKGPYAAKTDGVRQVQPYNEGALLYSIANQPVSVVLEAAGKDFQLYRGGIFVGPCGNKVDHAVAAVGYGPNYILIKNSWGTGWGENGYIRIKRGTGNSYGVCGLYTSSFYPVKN
A number is an active result. Compounds with a hit are over-represented: about 2.4% of the library has one in this group of screens. Calls come from the whole dose curve; as a rule, active = well fitted curve in the direction sought with a large enough effect; inconclusive = small, poorly fitted or top-dose-only effect, or another doubt; inactive = no such curve, though single readings can be large; an effect the other way counts as inactive or inconclusive.

What do the screens show for `OC1CCN(c2c3c(nc4cc(-c5cccc(F)c5)nn24)CCCC3)CC1`?
Cruzain noTriton: inactive; Cruzain inh Det: inactive

How did Fc1cnc(N2CCc3ccccc32)nc1N1CCc2ccccc21 do in these assays?
Cruzain noTriton: 3.2µM; Cruzain inh Det: inactive

What do the screens show for `COc1ccc(C(=O)c2c(N)c(-c3nc(-c4ccc5c(c4)OCO5)cs3)c3ccccn23)cc1`?
Cruzain noTriton: inconclusive; Cruzain inh Det: inactive

How did CN(CCNC(=O)c1cc2c(=O)n(C)c3ccccc3c2n1C)Cc1ccccc1 do in these assays?
Cruzain noTriton: inconclusive; Cruzain inh Det: 14µM; Papain inh: inactive

What do the screens show for `COc1cccc(-c2nn(C)c3sc(C(=O)NCCc4cccc(C)c4)cc23)c1`?
Cruzain noTriton: inactive; Cruzain inh Det: inactive

How did O=[N+]([O-])c1ccc(OC/C=C2\Oc3ccc([N+](=O)[O-])cc3C2N2CCOCC2)cc1 (stereo not given) do in these assays?
Cruzain noTriton: inactive; Cruzain inh Det: inactive

Results for CC1(C)Cc2c(C#N)c(N3CCN(C(=O)c4ccco4)CC3)nc(-c3ccco3)c2CS1 ?
Cruzain noTriton: 16µM; Cruzain inh Det: 28µM; Papain inh: 3.5µM

How did CNC(=O)Oc1ccc2c(c1)[C@@]1(C)CCN(C)C1N2C (stereo not given in full) do in these assays?
Cruzain noTriton: inactive; Cruzain inh Det: inactive

What do the screens show for `Cc1cccc(OCC(=O)Nc2ccccc2OCc2cc(=O)n3ccccc3n2)c1`?
Cruzain noTriton: inactive; Cruzain inh Det: inactive

How did COc1cccc(/C=N/NC(=O)c2ccc(-c3ccccc3)cc2)c1O do in these assays?
Cruzain noTriton: 16µM; Cruzain inh Det: inactive

How did N#C/C(=C/c1ccc(Cl)cc1)c1nc(-c2ccc(Br)cc2)cs1 do in these assays?
Cruzain noTriton: inactive; Cruzain inh Det: inactive

How did COc1cc(/C=C2/C(=N)N3C=CSC3=NC2=O)ccc1OCCCOc1c(C)cccc1C do in these assays?
Cruzain noTriton: inactive; Cruzain inh Det: inactive

Results for COc1ccc(C2=C(C)C(=O)N(Cc3ccc(C(=O)NCc4ccc(C)cc4)cc3)S2(=O)=O)cc1 ?
Cruzain noTriton: inactive; Cruzain inh Det: inactive

Results for CCCNC(=O)N1[C@H](c2cccs2)[C@@H](C)C(=O)[C@@H](C)[C@@H]1c1cccs1 ?
Cruzain noTriton: inactive; Cruzain inh Det: inactive

What do the screens show for `N#C/C(=C\c1cn(Cc2ccccc2F)c2ccccc12)C(=O)NCc1ccco1`?
Cruzain noTriton: inactive; Cruzain inh Det: inactive

What do the screens show for `O=C(Nc1nc2c(Cl)cccc2s1)c1ccc(S(=O)(=O)N2CCc3ccccc32)cc1`?
Cruzain noTriton: 3.16µM; Cruzain inh Det: inactive

Results for COC(=O)CCC(C)C1CCC2C3C(O)C[C@@H]4CC(O)CC[C@@]4(C)C3CC(O)[C@]12C (stereo not given in full) ?
Cruzain noTriton: inconclusive; Cruzain inh Det: inactive; Papain inh: inactive

How did CC(=O)N1C2(C=CC1(C)C(=O)NCc1cc(F)cc(C(F)(F)F)c1)CCCCC2 (stereo not given) do in these assays?
Cruzain noTriton: inactive; Cruzain inh Det: inactive

Results for COc1ccc(-n2c(C(C)n3nc(C)c([N+](=O)[O-])c3C)n[nH]c2=S)cc1 (stereo not given) ?
Cruzain noTriton: inactive; Cruzain inh Det: inactive

What do the screens show for `CCc1ccc(NCc2cc3ccc(OC)cc3n(CC(=O)Nc3c(C)cc(C)cc3C)c2=O)cc1`?
Cruzain noTriton: inactive; Cruzain inh Det: inactive

What do the screens show for `CN(C)S(=O)(=O)c1cccc(NC(=S)N/N=C/C(c2ccccc2)c2ccccc2)c1`?
Cruzain noTriton: 32µM; Cruzain inh Det: inactive

How did O=C(Nc1cccc(-c2nc3ccccc3o2)c1)C(F)(F)F do in these assays?
Cruzain noTriton: inactive; Cruzain inh Det: inactive

How did CCCCCCN(C(=O)CCCCCN1C(=O)NC(C2CCCCC2)C(C(=O)OCc2ccccc2)=C1C)C(C(=O)NCCCC)c1ccc(OCC(=O)OC)c(C(=O)OC)c1 (stereo not given) do in these assays?
Cruzain noTriton: inconclusive; Cruzain inh Det: inactive

What do the screens show for `O=C(COc1ccc2ccccc2c1)Nc1cccc(C(=O)Nc2ccccc2C(=O)O)c1`?
Cruzain noTriton: inconclusive; Cruzain inh Det: 32µM

What do the screens show for `O=C(CNC(=O)c1ccccc1)NCCc1nc2ccccc2[nH]1`?
Cruzain noTriton: inactive; Cruzain inh Det: inactive

What do the screens show for `CCCCOc1ccccc1C(=O)N(Cc1sccc1C)C1CCS(=O)(=O)C1` (stereo not given)?
Cruzain noTriton: inactive; Cruzain inh Det: inactive

Results for O=C(NC(=S)Nc1cccc(Cl)c1N1CCCC1)c1ccc(-c2cccc([N+](=O)[O-])c2)o1 ?
Cruzain noTriton: 3.2µM; Cruzain inh Det: inactive; Papain inh: inactive

Results for CC(C)c1ccc(NC(=O)CSc2nc3c(c(=O)[nH]2)CCC3)cc1 ?
Cruzain noTriton: 13µM; Cruzain inh Det: inactive

Results for Cc1cccc(Nc2nnc(-c3ccc(C)c(S(=O)(=O)NCC4CCCO4)c3)c3ccccc23)c1 (stereo not given) ?
Cruzain noTriton: inactive; Cruzain inh Det: inactive

Results for C[C@H](CCC(=O)O)[C@H]1CC[C@@H]2[C@@H]3[C@@H](O)C[C@H]4C[C@@H](O)CC[C@@]4(C)[C@H]3CC[C@@]21C ?
Cruzain noTriton: inconclusive; Cruzain inh Det: inactive; Papain inh: inactive

What do the screens show for `CSc1cccc(-c2nnc(NC(=O)c3ccc4c(c3)OCCO4)o2)c1`?
Cruzain noTriton: inactive; Cruzain inh Det: inactive

How did CN(C)c1ccc(-c2nnn(CC(=O)Nc3ccccc3N3CCOCC3)n2)cc1 do in these assays?
Cruzain noTriton: inactive; Cruzain inh Det: inactive

What do the screens show for `COc1ccc(N2CSC3=C(C#N)C(c4cc(OC)ccc4OC)CC(=O)N3C2)c(OC)c1` (stereo not given)?
Cruzain noTriton: inactive; Cruzain inh Det: inactive

Results for O=C1c2ccccc2C(=O)N1C[C@]1(C(=O)O)NCCS1(=O)=O ?
Cruzain noTriton: inactive; Cruzain inh Det: inactive

Results for Cc1ccc2oc(-c3cc(NC(=O)/C=C/c4ccco4)ccc3Cl)nc2c1 ?
Cruzain noTriton: inconclusive; Cruzain inh Det: inactive

How did C=CCn1c2ccccc2c2nnc(SC(CC)C(=O)Nc3sc4c(c3C#N)CCCC4)nc21 (stereo not given) do in these assays?
Cruzain noTriton: 25µM; Cruzain inh Det: inactive

Results for Cc1ccc(C)c(N2CCN(S(=O)(=O)c3ccc(-c4cnc(C5CC5)o4)cc3)CC2)c1 ?
Cruzain noTriton: inactive; Cruzain inh Det: inactive

What do the screens show for `Cc1cccc(Cn2cccc2CNS(=O)(=O)c2ccc(C)c(C)c2)c1`?
Cruzain noTriton: inactive; Cruzain inh Det: inactive

What do the screens show for `CCOc1ccc(NC(=O)Cn2cc(S(=O)(=O)N3CCN(c4ccccc4F)CC3)c3ccccc3c2=O)cc1`?
Cruzain noTriton: 15.8µM; Cruzain inh Det: inactive

Results for CCOC(=O)N1CCN(C(=O)c2ccc3c(=O)n(CCC4=CCCCC4)c(=S)[nH]c3c2)CC1 ?
Cruzain noTriton: inconclusive; Cruzain inh Det: inactive

How did CC(=O)Nc1ccccc1-c1nc2ccccc2n(C(C)C(=O)Nc2cc(Cl)ccc2C)c1=O (stereo not given) do in these assays?
Cruzain noTriton: inactive; Cruzain inh Det: inactive

What do the screens show for `COc1ccc(C(NC(=O)c2ccc(-c3ccccc3)cc2)c2ccccc2)cc1` (stereo not given)?
Cruzain noTriton: 7.9µM; Cruzain inh Det: inactive

Source: PubChem BioAssay
